From PubChem BioAssay (NCI) come the findings set out here.

About 83,000 compounds went through this panel and 20% of them were active in at least one assay; those are over-represented in the sample as a whole.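 Treatment: one concentration, 48 hours, 96-well format. Scoring: percent growth, with anything below 10 considered active.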 A number with no mark means an inactive call. Activity calls are given as the source filed them.

The assay has as its system A498 renal. The assay can be described thus: NCI-60 one-dose screen, 48 h (100 = growth as untreated, 0 = no growth, -100 = all killed). The following applies: 10 µM. As to the method:
Growth inhibition of the A498 human tumor cell line is measured as a screen for anti-cancer activity. Cells are grown in 96 well plates and exposed to the test compound for 48 hours. Compounds are tested at a single concentration, which is 10^-5 M for most compounds. The reported endpoint is percent growth (GI% or GIPRCNT), where numbers from 0 - 100% represent growth inhibition, and numbers from -100% - 0 represent cell death. For example, a value of 40 represents 60% growth inhibition. A value of 0 means no net growth occurred over the course of the experiment. A value of -40 indicates 40% of cells at the beginning of the experiment died by the end of the experiment. A value of -100 means all cells are dead at the end of the experiment.
NCI-60 Human Tumor Cell Lines Screen was performed using the standard one-dose NCI protocol, which is described in more detail at https://dtp.cancer.gov/discovery_development/nci-60/default.htm.
Compounds with GIPRCNT values below 10 were considered active. Activity score was based on GIPRCNT using the following formula: […]
Score is 0 for GIPRCNT values of 100 or above, 50 for GIPRCNT values of 0, and 100 for GIPRCNT values of -100.
In the case of `CC12OOC(C)(OO1)C2CCC(=O)OCCNc1ccnc2cc(Cl)ccc12` (stereo not given), the growth is 109%.
As for `CCOP(=O)(CC(F)(F)C(F)(F)F)OCC`, the figure is 126%.
Next, `O=C(/C=C/c1ccc(F)cc1)c1nc2ccccc2n1Cc1ccc(F)cc1`: 112%; `CCOP(=O)(OCC)C(NC(C)=O)C(=O)SCCN` (stereo not given): 91.7%; `CC(C)N=C([Se])NC(=O)c1ccccc1`: -29.4% (active).
For `CCC[Se]C(=O)c1ccc(C(=O)[Se]CCC)s1`, the growth is -64.9% (active).
Take `O=C(/C=C/c1ccc(Cl)cc1Cl)c1nc2ccccc2n1Cc1ccc(Br)cc1`: the growth is 103%.
As to `COC(=O)C[C@](O)(CCCC(C)C)C(=O)O[C@H]1C(OC)=C[C@@]23CCCN2CCc2cc4c(cc2[C@@H]13)OCO4`, the growth was -17.2% (active).
Consider `O=C(/C=C/c1ccccc1)c1nc2ccccc2n1Cc1ccc(F)cc1`, for which the growth was 106%.
Consider `COC(=O)CCn1c(-c2ccc(-n3cc(-c4ccc(O[C@H]5O[C@@H]6OC7(C)CC[C@H]8[C@H](C)CC[C@@H]([C@H]5C)[C@@]68OO7)cc4)nn3)cc2)nc2ccccc21`, for which the growth is 74.4%.
Turning to `CN(C)CCc1cn(C2CCC2)c2cccc(O)c12`, the growth is 95%.
For the compound `CC1=C(COCCOC(=O)c2ccc(S(=O)(=O)F)cc2)C2=C(C)C3(CC3)[C@@](C)(O)C(=O)C2=C1`, the growth was -16.9% (active).
As for `COC(=O)C[C@](O)(CCC(C)C)C(=O)O[C@H]1C(OC)=C[C@@]23CCCN2CCc2cc4c(cc2[C@@H]13)OCO4`, the growth is -19% (active).
For the compound `CC[C@]12C=CCN3CC[C@@]4(c5ccc(OC)cc5N(C)[C@H]4[C@@](O)(C(=O)OC)[C@@H]1OC(=O)CCC[P+](C1CCCCC1)(C1CCCCC1)C1CCCCC1)[C@@H]32`, the growth was 21.8%.
For `C[C@H]1[C@H](OC(=O)CCC(=O)N(CCCc2cn(-c3ccc(CN4CCOCC4)cc3)nn2)CCNc2ccnc3cc(Cl)ccc23)O[C@@H]2OC3(C)CC[C@H]4[C@H](C)CC[C@@H]1[C@@]24OO3`, the growth was 93.6%.
As for `Cc1ccc2[nH]c(=S)n(-c3ccc(F)cc3)c(=O)c2c1`, the growth was 98.3%.
Regarding `O=C(/C=C/c1cccc(Br)c1)c1nc2ccccc2n1Cc1ccc(F)cc1`, the growth is 116%.
For the compound `COc1cc(OC)c(S(=O)(=O)N(CCCl)CCCl)cc1C(=O)/C=C/c1ccc(C)cc1`, the growth is 110%.
Next, `C[C@H]1[C@H](OC(=O)CCC(=O)N(CCCc2cn(-c3ccc(C#N)cc3)nn2)CCNc2ccnc3cc(Cl)ccc23)O[C@@H]2OC3(C)CC[C@H]4[C@H](C)CC[C@@H]1[C@@]24OO3`: 110%; `C[C@H]1[C@@H](CC(=O)N[C@@H](Cc2coc3ccccc23)B(O)O)O[C@@H]2OC3(C)CC[C@H]4[C@H](C)CC[C@@H]1[C@@]24OO3`: 36.6%; `O=C(/C=C/c1ccco1)c1nc2ccccc2n1Cc1ccc(Br)cc1`: 105%.
Consider `CC[C@]12C=CCN3CC[C@@]4(c5ccc(OC)cc5N(C)[C@H]4[C@@](O)(C(=O)OC)[C@@H]1OC(=O)CCC[P+](c1ccc(F)cc1)(c1ccc(F)cc1)c1ccc(F)cc1)[C@@H]32`, for which the growth was 101%.
Regarding `CC(=C\C(=O)Oc1ccc2c3c1OC1C(O)CCC4(O)C(C2)N(CC2CCC2)CCC314)/C=C1\CCCc2ccccc21` (stereo not given), the growth is 125%.
As for `O=C(/C=C/c1ccccc1)c1nc2ccccc2n1Cc1ccc(Br)cc1`, the figure is 51%; as for `COc1ccc(OC)c(/C=C/C(=O)c2nc3ccccc3n2Cc2ccc(F)cc2)c1`, 116%; as for `O=C(/C=C/c1ccc(Cl)cc1)c1nc2ccccc2n1Cc1ccc(Br)cc1`, 115%.
Take `C#CC[Se]C(=O)c1ccc2n[se]nc2c1`: the growth is 95.3%.
As to `CC(=O)Oc1ccccc1C(=O)NC([Se])=NC1CCCCC1`, the growth is 16.3%.
Turning to `COCCOCCOCCOc1ccc(-n2cc(CCCN(CCNc3ccnc4cc(Cl)ccc34)C(=O)CCC(=O)O[C@@H]3O[C@@H]4OC5(C)CC[C@H]6[C@H](C)CC[C@@H]([C@H]3C)[C@@]46OO5)nn2)cc1`, the growth was 94.9%.
As for `COc1cc2cc(C(=O)N3C[C@@H](CCl)c4c3cc(OC(=O)N3CCN(C(=O)CCC(=O)N5CCN(C)CC5)[C@@H]5CSSC[C@@H]53)c3ccccc43)[nH]c2c(OC)c1OC`, the growth is -10.8% (active).
For the compound `O=C(/C=C/c1ccc(F)cc1)c1nc2ccccc2n1Cc1ccc(Br)cc1`, the growth is 58.6%.
Take `C=CC[Se]C(=O)c1ccc(C(=O)[Se]CC=C)s1`: the growth was -5.42% (active).
Consider `CC12OOC(C)(OO1)C2CCC(=O)NCCCNc1ccnc2cc(Cl)ccc12` (stereo not given), for which the growth is 114%.
With `Cc1c2oc3c(C)ccc(C(=O)N[C@@H]4C(=O)N[C@H](C(C)C)C(=O)N5CCC[C@H]5C(=O)N(C)CC(=O)N(C)[C@@H](C(C)C)C(=O)OC4C)c3nc-2c(C(=O)N[C@@H]2C(=O)N[C@H](C(C)C)C(=O)N3CC(=O)C[C@H]3C(=O)N(C)CC(=O)N(C)[C@@H](C(C)C)C(=O)OC2C)c(N)c1=O` (stereo not given in full), the growth was -68.7% (active).
In the case of `O=C(/C=C/c1ccco1)c1nc2ccccc2n1Cc1ccc(F)cc1`, the growth was 93.4%.
As for `O=C(/C=C/c1ccc(Cl)cc1Cl)c1nc2ccccc2n1Cc1ccc(F)cc1`, the growth was 94.8%.
As to `O=C(/C=C/c1cccc(Br)c1)c1nc2ccccc2n1Cc1ccc(Br)cc1`, the growth is 81.5%.
Consider `O=C(NC([Se])=NC1CCCCC1)c1ccccc1`, for which the growth was 73.3%.
Regarding `C[C@H]1[C@@H](Oc2ccc(-c3cn(-c4ccnc5cc(Cl)ccc45)nn3)cc2)O[C@@H]2OC3(C)CC[C@H]4[C@H](C)CC[C@@H]1[C@@]24OO3`, the growth was 95%.
Next, `COP(=O)(CC(F)(F)C(F)(F)F)OC`: 131%.
